# Screens (PubChem)
# This excerpt belongs to a sample that is enriched for hits.
# Tg IFNy HTS: T. gondii growth inhibition under IFN-gamma | hit rate 3.8% among 69,000 | AID 1259416 | Toxoplasma gondii growth in IFN-gamma-treated host cells; active compounds read low | activity change, negative = inhibition, % (no concentration beside the values); in the data active = activity change below about -70%, passing the limit was not always enough;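 note: host cells are HeLa cells infected with Toxoplasma gondii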
# A number is an active result; – = inactive; ! = not confirmed by another sample.
SMILES,Tg IFNy HTS
Cc1sc(NC(=O)c2ccc(Cl)cc2)c(C(=O)c2ccc(Cl)cc2)c1C,–
O=C(NCCCn1ccnc1)Nc1c[nH]c2cc(Cl)ccc2c1=O,–
c1ccc(CNc2cc(-c3nccc4occc34)c3cc[nH]c3n2)nc1,–
CC(CO)NC(=O)C1(Cc2ccccc2-c2ccncc2)CCOCC1 (stereo not given),–
Cc1cccc(NC(=O)C(=O)NCCc2sc(-c3ccc(F)cc3)nc2C)c1C,–
CC(COc1ccccc1)NCCn1ncc2ccccc2c1=O (stereo not given),–
CN(Cc1ccccn1)C(=O)c1nn(C)c2c1CN(Cc1ccco1)C2,–
Cc1ccc(C2=NC3(CCN(CC(=O)Nc4ccc(C(C)C)cc4)CC3)NC2=O)cc1,–
CCCS(=O)(=O)Nc1ccc(F)c(C(=O)c2c[nH]c3ncc(Cl)cc23)c1F,–
Cc1ccc(NC(=O)CC(=O)N2CCN(Cc3ccc4c(c3)OCO4)C(=O)C2)cc1,–
O=C(NCc1ccccc1N1CCCC1)c1ccc(-c2ccc(Cl)cc2)[nH]c1=O,–
COc1ccc(C2(C(=O)N3CCCC(O)(CO)C3)CC2)cc1 (stereo not given),–
Cc1c(C)c(C)c2[nH]c(-c3ccc4c(c3)OCO4)nc2c1C,-95
O=C(Cc1cccs1)N1CCCC2(C1)Nc1cccnc1NC2=NC1CCCC1 (stereo not given),–
COc1ccccc1C(=O)NCCc1sc(-c2cccc(F)c2)nc1C,–
Cc1nc2nnc3ccc(C(=O)NCCN(C)C)cc3c2n1-c1ccccc1,–
Cc1ccnc(C(NC(=O)c2nnc3nc(C)cc(C)n23)C2CC2)c1 (stereo not given),–
COc1cccc(CNC(=O)Cn2ncc3c(N4CCC(C)CC4)ncnc32)c1,-100
Cc1ccccc1CNC(=O)Cn1ncc2c(N3CCC(C)CC3)ncnc21,–
CN(C)C(=O)c1ccc2nnc3ncn(Cc4ccccc4)c3c2c1,–
O=C(O/N=C1/C(=O)c2ccccc2-c2ccccc21)c1ccccc1,-103
Cc1cc(C)n(Cc2nc(-c3ccc(NC(=O)c4cc(F)ccc4F)cc3)oc2C)n1,-81.0
CC(CNC(=O)CCNC(=O)c1ccccc1F)n1cncn1 (stereo not given),–
Cc1ccccc1CNC(=O)c1cc2cc(S(=O)(=O)N(C)C)ccc2n1Cc1ccncc1,–
Cc1nc(-c2cc(C(=O)N3CCCC3)c3ccccn23)cs1,–
SMILES,Tg IFNy HTS
CSc1ccc(C2c3[nH]c4ccccc4c3CCN2C(=O)CCc2ccccc2)cc1 (stereo not given),–
Fc1cccc(CN2CCN(Cc3cc(CN4CCCC4)cs3)CC2)c1,–
O=C(Cn1ncc2c(N3CCCCCC3)ncnc21)NCc1ccccc1Cl,–
Fc1ccc(-c2nnc(-c3nc(NC4CCCCC4)c4ccccc4n3)o2)cc1,-104
COc1ccc2c(c1)NC1(CCN(S(=O)(=O)c3ccccc3Cl)CC1)c1cccn1-2,–
CCOc1ccc(-c2nc3c(s2)CN(S(=O)(=O)c2ccc(F)cc2)CC3)cc1,–
COc1ccc(-c2nc(C)ncc2C)cc1Cl,–
O=C(N1CCCC1)N1CCC2(CCN(Cc3cccc(F)c3)C2=O)C1 (stereo not given),–
NC(=O)c1cncc(N2CCC(CO)(Cc3ccccc3)CC2)n1,–
Cc1cc2nc(C)c(CCC(=O)Nc3c(C)ccc4cccnc34)c(C)n2n1,–
C[C@@H]1CN([C@H](C)CO)C(=O)c2ccccc2-c2ccccc2CO[C@H]1CN(C)C(=O)Nc1ccc(-c2ccccc2)cc1,-76
CN1CCN2c3ccccc3Cc3ccccc3C2C1 (stereo not given),–
COc1cccc(N2CC3(CCN(C(=O)c4cnc[nH]4)C3)CC2=O)c1 (stereo not given),–
CO[C@@H]1CN(C)C(=O)c2cc(NS(=O)(=O)c3cn(C)cn3)ccc2OC[C@@H](C)NC[C@@H]1C,–
CCOc1cc(C(=O)N2CCc3c([nH]c4ccccc34)C2c2cccnc2)cc(OCC)c1OCC (stereo not given),–
Cc1ccc(-c2nc3c(s2)CN(S(=O)(=O)c2cccc(Cl)c2C)CC3)cc1,-76
Clc1ccc(CSc2cccs2)cc1,–
COc1cccc2c(=O)c(C/C=C(/C)Cl)c(C)[nH]c12,-80.6
COc1ccc(CNC(=O)Cn2ncc3c(N4CCCCC4)ncnc32)cc1OC,–
OCCCCn1cnc(-c2ccccc2)c1-c1ccc2cccc(Cl)c2n1,-88
O=C(c1cc(CN2CCOCC2)on1)N1CCOc2ccc(Cl)cc2C1,–
CC(C)C[C@@H](C(=O)N[C@H](C(=O)OC1CCCC1)c1ccccc1)[C@H](O)C(=O)NO,-84.8
Cc1ccc(Nc2ccc(C(=O)N3CCCCC3)cn2)cc1,–
OC(c1ccccc1)(c1ccccc1)C1CCN(C(=S)Nc2ccc(Cl)cc2)CC1,–
Clc1ccccc1C(c1ccccc1)(c1ccccc1)n1ccnc1,-83!
SMILES,Tg IFNy HTS
COc1ccc(-c2nc3c(s2)CN(S(=O)(=O)c2ccc(C)c(C)c2)CC3)cc1OC,-98
Cc1ccc(NC(=O)C(=O)NCCc2sc(-c3ccccc3)nc2C)cc1C,–
CCc1cc(C(=O)Cc2nc3ccccc3s2)c(O)cc1O,–
COc1ccc(C(C)NC(=O)c2cn3c(n2)CCCC3)cc1OC (stereo not given),–
O=C(c1sc2ccccc2c1Cl)N1CCC(c2nc3ccccc3[nH]2)CC1,–
CCn1c(CC2CCNCC2)nn(Cc2noc(COC)n2)c1=O,–
Cc1nc(-c2ccc(F)cc2)sc1CCNC(=O)C(=O)Nc1ccccc1F,–
COCCC(=O)c1nc2c(s1)CCCN2c1ccc(C)nn1,–
COc1cc(OC)cc(C(=O)NCCc2csc(-c3cccc(F)c3)n2)c1,–
CN(Cc1ccc(-n2cccn2)cc1)Cc1ncc[nH]1,–
CCOCC1CN(Cc2ccc(C)s2)Cc2nn(CC3CC3)cc21 (stereo not given),–
CC(C)[C@H](NS(=O)(=O)c1ccc(-c2ccc(Br)cc2)cc1)C(=O)O,–
C[C@H]1O[C@@H](O[C@H]2[C@@H](O)C[C@H](O[C@H]3[C@@H](O)C[C@H](O[C@H]4CC[C@]5(C)C6CC[C@]7(C)[C@@H](C8=CC(=O)OC8)CC[C@]7(O)C6CC[C@@H]5C4)O[C@@H]3C)O[C@@H]2C)C[C@H](O)[C@@H]1O (stereo not given in full),-79.7!
COc1cccc(-n2c(=O)c(C(=O)Nc3ccccc3Cl)c(O)c3cccnc32)c1,–
CCOCC12CCCOC1CCN(Cc1ccc(C)s1)C2 (stereo not given),-88.4
Cn1cc(CNC2CC3(CCN(CCO)CC3)Oc3ccccc32)cn1 (stereo not given),–
